Laboratory results: PubChem BioAssay

assay: probe aShh binding to arrayed compounds – biochemical, biotinylated probe, 635/667 nm fluorescence, primary screen (AID 1114); details: small-molecule microarray, higher = more signal;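 also: probe is biotin-labelled aShh protein from a stem cell growth factor screen; measures binding of labelled protein to compounds printed on the slide; score merges feature fluorescence at 667 nm with signal-to-noise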

Going from `O=C1O[C@H](Cc2ccccc2)[C@@H]2[C@H]3C=CCCC=C3CN2[C@H]1Cc1ccc(O)cc1` to `C=C1C(=O)C=C2CN(C(=O)c3ccccc3)[C@@](Cc3ccc(OC)cc3)(C(=O)OC)[C@@H]12`, the composite z-score rises from 0.207 to 0.232.

Going from `CN1C(=O)[C@@H]2[C@@H](CC(COc3ccccc3)=C3[C@@H](CCc4ccccc4)OB(O)C[C@@H]32)C1=O` to `CCC(CC)C(O)C1C=CC2C(=O)N(c3ccccc3)C(=O)C2N1Nc1ccccc1F` (stereo not given), the composite z-score falls from 0.691 to -0.214.

Compared with `CCOC(=O)C[C@H]1[C@H](OC(=O)Cc2ccc3c(c2)OCO3)[C@@H](NC(=O)Cc2ccc(OC)cc2)c2cc(OCCCO)ccc2N1C(=O)Cc1ccc(OC)cc1`, `COc1ccc([Si](C)(C)[C@@H]2[C@@H](CC(=O)N3Cc4ccccc4C[C@H]3CO)O[C@]3(C(=O)N(Cc4ccc(N5CCOC5=O)cc4)c4ccccc43)[C@H]2C)cc1` is higher in composite z-score: -0.14 for the first, 0.0639 for the second.

First: CN(C)CCCNC(=O)[C@@]1(Cc2ccccc2I)c2ccccc2C(=O)N(C2CCCCC2)[C@H]1c1ccc(CO)cc1
Second: COc1ccccc1CN1C(=O)c2ccccc2[C@](Cc2ccccc2I)(C(=O)NCC(C)C)[C@@H]1c1ccc(CO)cc1
The composite z-score of the first is higher: 1.26 for the first, -0.0243 for the second.

Going from `CCCCC(=C=CC[C@H](O)c1ccc(CO)o1)CCO` to `CCCC[C@H]1C[C@@H]1[C@@H]1N(C(C)=O)[C@H](c2cccc(OC)c2)CC12CC2`, the composite z-score falls from 0.137 to 0.0278.

Going from `COC(=O)[C@@]1(Cc2ccc(F)cc2)[C@H]2c3cc(C(=O)N(C)C)n(C)c3C[C@H]2CN1C(=O)c1ccccc1` to `Cc1ccc(S[C@]2(C(=O)NCCCN(C)C)CC(=O)N(C3Cc4ccccc4C3)[C@@H]2c2ccc(CO)cc2I)cc1`, the composite z-score falls from 0.705 to 0.207.

Going from `CC1CC/C=C\[C@H]2OC34C=CCN(c5ccc(Cl)cc5)C(=O)[C@H]3N(CCCCCCO)C(=O)[C@]4(C)C2C(=O)O1` (stereo not given in full) to `O=C1OCCC=C[C@H]2OC34C=CCN(c5ccc6ccccc6c5)C(=O)[C@H]3N(CCO)C(=O)[C@@H]4C12` (stereo not given in full), the composite z-score falls from -0.138 to -0.383.

First: O=C1C[C@]2(c3ccc([N+](=O)[O-])cc3)C(=O)N(C3CC3)c3cc(CO)ccc3[C@H]2N1C1CCCCC1
Second: O=C(NC1CC1)[C@@H]1c2ccccc2C(=O)N(Cc2cc(C(F)(F)F)cc(C(F)(F)F)c2)[C@H]1c1ccc(CO)cc1
The composite z-score of the first is higher: -0.0146 for the first, -0.517 for the second.

First: Cc1ccc(S[C@]2(C(=O)NCC(F)(F)F)CC(=O)N(Cc3ccccc3C(F)(F)F)[C@@H]2c2ccc(CO)cc2)cc1
Second: Cc1ccc(S[C@]2(C(=O)NCc3ccccc3)CC(=O)N(Cc3ccccc3C(F)(F)F)[C@@H]2c2ccc(CO)cc2)cc1
The composite z-score of the first is lower: -0.253 for the first, -0.221 for the second.

Compared with `N#Cc1ccc(C(O)C2C=CC3C(=O)NC(=O)C3N2Nc2ccc(Cl)cc2Cl)cc1` (stereo not given), `COc1cc(C(O)C2C=CC3C(=O)N(c4ccccc4)C(=O)C3N2Nc2ccccc2F)cc(OC)c1OC` (stereo not given) is lower in composite z-score: 0.296 for the first, -0.0146 for the second.

Going from `O=C1O[C@@H](c2ccccc2)[C@@H](c2ccccc2)N2[C@@H](c3ccccc3OCCO)[C@]3(C(=O)Nc4ccc(C#CCCO)cc43)[C@@H](C(=O)NC[C@H](O)c3ccccc3)[C@H]12` to `COCCOC(=O)N1C(=O)[C@@]2(c3cc(C#CCC(C(=O)OC)C(=O)OC)ccc31)[C@H](c1ccc(O)cc1)N1[C@H](c3ccccc3)[C@H](c3ccccc3)OC(=O)[C@H]1[C@@H]2C(=O)Nc1nc2ccccc2s1`, the composite z-score rises from -0.212 to -0.017.

Compared with `CC(C)(C)OC(=O)CC[C@@]1(C(=O)NCCN2CCOCC2)N=C(c2ccc(OCCCO)cc2)O[C@@H]1c1ccccc1CN=[N+]=[N-]`, `COCCCNC(=O)[C@@H]1c2ccccc2C(=O)N(Cc2ccc(OC(F)(F)F)cc2)[C@H]1c1ccc(CO)cc1` is higher in composite z-score: -0.324 for the first, -0.0035 for the second.

Going from `CC(C)=CCCC(C)=CC(O)C1C=CC2C(=O)NC(=O)C2N1Nc1ccccn1` (stereo not given) to `Cc1ccccc1C(O)C1C=CC2C(=O)N(c3ccccc3)C(=O)C2N1Nc1ccccc1` (stereo not given), the composite z-score rises from -0.153 to 0.108.

Going from `CC(C)N1C(=O)c2ccccc2[C@](C)(C(=O)NCC(F)(F)F)[C@@H]1c1ccc(CO)cc1` to `COC(=O)c1cccc([C@H]2OC(=CC(=O)OC(C)C)C[C@@H](c3cccc(C(=O)OC)c3)O2)c1`, the composite z-score rises from -0.153 to 0.156.

Compared with `COc1ccc([Si](C)(C)[C@@H]2[C@@H](CC(=O)N(CCO)Cc3ccccc3)O[C@]3(C(=O)N(Cc4ccc(N5C(=O)c6cccc7cccc5c67)cc4)c4ccccc43)[C@H]2C)cc1`, `C[C@@H]1ON(c2ccc(I)cc2)[C@H](c2cccc(NC(=O)OCC3c4ccccc4-c4ccccc43)c2)[C@H]1C(=O)N1C(=O)OC[C@H]1Cc1ccccc1` is lower in composite z-score: 0.0725 for the first, -0.0866 for the second.
